Bioassay records: PubChem BioAssay, Sanford-Burnham Center for Chemical Genomics
Sampled rows, rich in hits. Any-hit rate of the full collection: about 4.1%.
beta cell repl = induces beta-cell replication in MIN6 cells; MIN6 cells proliferation, ATPlite luminescence, 48 h; cells starved in 0.2% serum; 100% = growth in 10% serum; proliferation, % at 10 µM; actives 0.29% (n = 330,000);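 active means compounds whose signal lies at least 3.5 SD above the mean of all wells on their plate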;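 further: 0% = DMSO-treated cells in low-serum medium and 100% = 10% serum control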
FAS TE block = blocks the thioesterase domain of human fatty acid synthase; inhibition, % at 15 µM; recombinant FAS-TE, OMFH fluorogenic substrate, fluorescence endpoint; actives 0.67% (n = 360,000);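 active means compounds whose normalised, plate-corrected inhibition of enzyme fluorescence in the single-dose primary screen is 50% or more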;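 further: 0% = DMSO with enzyme and 100% = substrate without enzyme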
Target sequence (P49327 whole entry, looked up, the tested form may be a part): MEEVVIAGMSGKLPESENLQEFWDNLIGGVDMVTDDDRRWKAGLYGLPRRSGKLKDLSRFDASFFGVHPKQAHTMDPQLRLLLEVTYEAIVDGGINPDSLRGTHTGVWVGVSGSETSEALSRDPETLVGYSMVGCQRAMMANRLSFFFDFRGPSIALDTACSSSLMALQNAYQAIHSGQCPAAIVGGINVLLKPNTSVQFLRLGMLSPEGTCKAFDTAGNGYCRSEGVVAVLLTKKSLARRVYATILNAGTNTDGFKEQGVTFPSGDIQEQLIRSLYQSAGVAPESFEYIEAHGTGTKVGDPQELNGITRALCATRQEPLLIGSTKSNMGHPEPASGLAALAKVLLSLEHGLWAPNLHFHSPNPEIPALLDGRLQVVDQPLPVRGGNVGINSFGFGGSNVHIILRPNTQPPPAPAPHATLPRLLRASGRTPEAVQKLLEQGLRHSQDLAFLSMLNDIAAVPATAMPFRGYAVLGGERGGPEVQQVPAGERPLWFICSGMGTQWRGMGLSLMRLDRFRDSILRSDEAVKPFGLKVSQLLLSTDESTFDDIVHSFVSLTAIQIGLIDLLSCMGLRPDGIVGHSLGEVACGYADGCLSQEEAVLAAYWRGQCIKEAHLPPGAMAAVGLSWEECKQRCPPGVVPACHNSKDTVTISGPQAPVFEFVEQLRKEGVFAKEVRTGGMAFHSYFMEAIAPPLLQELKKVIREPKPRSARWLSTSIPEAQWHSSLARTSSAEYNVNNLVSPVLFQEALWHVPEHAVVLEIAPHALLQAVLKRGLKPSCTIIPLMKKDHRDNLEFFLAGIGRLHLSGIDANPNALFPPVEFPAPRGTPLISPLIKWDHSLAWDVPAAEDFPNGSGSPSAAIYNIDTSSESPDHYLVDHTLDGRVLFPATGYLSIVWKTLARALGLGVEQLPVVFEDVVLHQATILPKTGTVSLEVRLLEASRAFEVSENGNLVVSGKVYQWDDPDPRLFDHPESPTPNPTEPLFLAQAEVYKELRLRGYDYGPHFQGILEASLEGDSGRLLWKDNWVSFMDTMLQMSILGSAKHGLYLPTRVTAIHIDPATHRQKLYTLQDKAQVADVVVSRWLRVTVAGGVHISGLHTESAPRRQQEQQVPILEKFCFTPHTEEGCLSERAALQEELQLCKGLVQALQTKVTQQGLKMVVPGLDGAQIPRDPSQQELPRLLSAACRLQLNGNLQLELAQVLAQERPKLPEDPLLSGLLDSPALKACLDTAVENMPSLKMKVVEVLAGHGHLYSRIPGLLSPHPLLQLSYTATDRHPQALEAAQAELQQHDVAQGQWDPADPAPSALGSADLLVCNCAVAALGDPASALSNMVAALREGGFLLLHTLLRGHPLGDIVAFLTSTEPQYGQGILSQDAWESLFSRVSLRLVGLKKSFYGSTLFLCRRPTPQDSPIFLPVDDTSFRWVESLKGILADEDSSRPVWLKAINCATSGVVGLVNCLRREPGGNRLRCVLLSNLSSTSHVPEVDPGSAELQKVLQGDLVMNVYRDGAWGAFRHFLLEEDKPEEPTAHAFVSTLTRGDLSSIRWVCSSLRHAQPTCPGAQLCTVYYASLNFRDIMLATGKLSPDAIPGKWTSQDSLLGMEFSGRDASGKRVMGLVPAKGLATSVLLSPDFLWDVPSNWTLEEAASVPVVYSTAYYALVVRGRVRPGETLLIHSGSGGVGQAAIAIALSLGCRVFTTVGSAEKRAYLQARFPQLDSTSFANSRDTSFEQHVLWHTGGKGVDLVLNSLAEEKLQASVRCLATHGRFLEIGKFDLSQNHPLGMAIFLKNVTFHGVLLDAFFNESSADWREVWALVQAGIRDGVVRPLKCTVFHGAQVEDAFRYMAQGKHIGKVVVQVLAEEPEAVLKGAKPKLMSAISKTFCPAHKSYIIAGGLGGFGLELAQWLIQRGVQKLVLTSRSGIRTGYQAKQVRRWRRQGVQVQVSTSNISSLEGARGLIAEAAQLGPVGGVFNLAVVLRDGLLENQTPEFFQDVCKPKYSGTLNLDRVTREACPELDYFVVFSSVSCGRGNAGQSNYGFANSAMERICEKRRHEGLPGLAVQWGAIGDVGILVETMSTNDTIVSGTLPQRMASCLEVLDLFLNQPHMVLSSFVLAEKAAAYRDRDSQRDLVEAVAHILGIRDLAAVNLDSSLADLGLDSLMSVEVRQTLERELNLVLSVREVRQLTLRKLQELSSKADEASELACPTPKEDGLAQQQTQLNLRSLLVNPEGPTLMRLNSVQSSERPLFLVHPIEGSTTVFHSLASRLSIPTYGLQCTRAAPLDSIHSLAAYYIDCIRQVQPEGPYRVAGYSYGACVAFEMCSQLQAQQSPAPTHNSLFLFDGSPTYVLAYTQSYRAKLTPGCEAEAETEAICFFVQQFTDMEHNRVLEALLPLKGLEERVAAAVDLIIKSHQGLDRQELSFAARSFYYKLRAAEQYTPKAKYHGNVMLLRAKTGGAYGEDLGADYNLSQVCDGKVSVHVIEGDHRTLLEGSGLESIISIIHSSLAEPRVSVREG
p-CIP stab down = lowers stability of the mouse p/CIP coactivator protein; Q05BA5; F442A p/CIP-EGFP cells, EGFP fluorescence, 16 h; decrease of EGFP signal, % at 10 µM; actives 0.01% (n = 290,000);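 active means EGFP signal decrease of at least 30% at 10 µM or well 3 SD below plate mean, unless failing retest; inactive means the rest, including hits failing retest or dose response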
MPTP block = blocks calcium-induced mitochondrial swelling. isolated mouse mitochondria, Ca2+ swelling absorbance, 30 min. inhibition, % at 10 µM. actives 1.4% (n = 360,000). AID 602449;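 active means inhibition of 50% or more, scaled per plate between neutral and stimulator controls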;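 further: 0% = DMSO wells given calcium and 100% = 1 mM EGTA wells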
NR3A LBD binder = NR3A (human) ligand-binding domain modulation; NR3A LBD differential scanning fluorimetry, Tm shift; 0% = protein alone, 100% = glycine-bound protein; Tm shift relative to glycine control, % at 25 µM; actives 2.5% (n = 340,000);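 active means melting temperature shift of at least 10% of the positive control shift, at one fixed dose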
FAS-TE inh conf = FAS thioesterase (human) inhibition, confirmation. recombinant FAS-TE, OMFH fluorogenic substrate, fluorescence. inhibition, % at 15 µM. AID 624325. actives 45% (n = 2,300). shares compounds with FAS TE block;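 active means compounds inhibiting the enzyme by at least 50% at 15 µM in any one of the replicates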;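 further: 0% = enzyme with DMSO only and 100% = wells lacking enzyme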
Numbers without * were called inactive.

What do the screens show for `O=C(O)c1ccc(CSc2nc(-c3ccccc3)cc(C(F)(F)F)n2)cc1`?
beta cell repl: -3; FAS TE block: -6; p-CIP stab down: -6; MPTP block: 0; NR3A LBD binder: 10

What do the screens show for `N#Cc1cc(-c2ccccc2)cn(Cc2c(Cl)cccc2Cl)c1=O`?
beta cell repl: -4; FAS TE block: 62*; p-CIP stab down: -1; MPTP block: 0; NR3A LBD binder: 11*; FAS-TE inh conf: 25*

What do the screens show for `Cc1ccc(C(NC(=O)C2CCN(Cc3ccc(Oc4ccccc4)cc3)CC2)c2ccccn2)cc1` (stereo not given)?
FAS TE block: 12; MPTP block: 5

Results for COc1ccc(C(=O)OC(C)C(=O)NC(C)CCc2ccccc2)cc1[N+](=O)[O-] (stereo not given) ?
beta cell repl: 0; FAS TE block: 59*; p-CIP stab down: -6; MPTP block: -1; NR3A LBD binder: -1; FAS-TE inh conf: 32*

Results for CCOC(=O)[C@]12CCC=C1N(Cc1ccco1)C(=O)[C@H](CC(=O)NCC1CCCCC1)C2 ?
FAS TE block: -5; MPTP block: -2

Results for Nc1c(C(=O)N/N=C/c2cccnc2)oc2nc(-c3ccccc3)cc(-c3ccco3)c12 ?
beta cell repl: 0; FAS TE block: -6; p-CIP stab down: -11; MPTP block: 1; NR3A LBD binder: 1

What do the screens show for `O=C(/C=C/Nc1ccc(F)c(Cl)c1)c1ccco1`?
beta cell repl: -4; FAS TE block: 12; p-CIP stab down: -7; MPTP block: 0; NR3A LBD binder: -5

What do the screens show for `CCOc1ccccc1NC(=O)c1nc(S(=O)(=O)Cc2ccccc2)ncc1Cl`?
beta cell repl: -8; FAS TE block: 60*; p-CIP stab down: -13; MPTP block: -3; NR3A LBD binder: 2; FAS-TE inh conf: 59*

What do the screens show for `Cc1c(Cl)c([N+](=O)[O-])nn1CCCC(=O)Nc1cccc(Cl)c1`?
beta cell repl: -1; FAS TE block: 51*; p-CIP stab down: -18; MPTP block: 6; NR3A LBD binder: -22; FAS-TE inh conf: 42*

Results for CC(C)(C)OC(=O)N1CCC2(CC1)Oc1ccc(F)cc1C(=O)C21CC(c2ccccc2)=NO1 (stereo not given) ?
beta cell repl: -2; FAS TE block: 59*; MPTP block: 3; NR3A LBD binder: 2; FAS-TE inh conf: 10

How did O=C(Cn1c(=O)c2sccc2n(Cc2ccc([N+](=O)[O-])cc2)c1=O)NCCc1ccccc1 do in these assays?
beta cell repl: 3; FAS TE block: 75*; p-CIP stab down: 14; MPTP block: -21; NR3A LBD binder: -5; FAS-TE inh conf: 76*

Results for CC(C)Oc1cc(F)ccc1-c1cc(C(=O)NCCCn2ccnc2)[nH]n1 ?
FAS TE block: -7; MPTP block: -1

What do the screens show for `O=C1OCCN1C(=O)[C@H]1[C@H](c2ccc([N+](=O)[O-])cc2)C(c2ccccc2)=NN1c1ccccc1`?
FAS TE block: 78*; MPTP block: 0; NR3A LBD binder: 3; FAS-TE inh conf: 19

Results for O=C(Nc1nc(-c2ccc(F)c(F)c2)cs1)c1cc([N+](=O)[O-])ccc1N1CCOCC1 ?
beta cell repl: 0; FAS TE block: 55*; p-CIP stab down: 1; MPTP block: 4; NR3A LBD binder: -2; FAS-TE inh conf: 29

What do the screens show for `COc1ccc(C(=O)OCc2csc(C)n2)c(O)c1`?
beta cell repl: 0; FAS TE block: 0; p-CIP stab down: -13; MPTP block: 0; NR3A LBD binder: -3

Results for N#C/C(=C\c1cc([N+](=O)[O-])c(N2CCCCC2)cc1N1CCCCC1)c1nn(-c2ccccc2)c(N)c1C#N ?
beta cell repl: -1; FAS TE block: 57*; p-CIP stab down: -18; MPTP block: 1; NR3A LBD binder: 2; FAS-TE inh conf: 1

What do the screens show for `Cn1c(=O)c2cc(NC(=O)NCc3ccc(F)cc3)ccc2n1Cc1cccc(C(F)(F)F)c1`?
FAS TE block: 10; MPTP block: 3

What do the screens show for `COc1ccc(NC(=O)CNCc2cccs2)c(OC)c1`?
FAS TE block: -7; MPTP block: 1

What do the screens show for `O=C(O)C1Oc2cc3ccccc3cc2O1`?
beta cell repl: -5; FAS TE block: -1; p-CIP stab down: -2; MPTP block: 2; NR3A LBD binder: 1

Results for COc1ccccc1NC(=O)N(C)C[C@@H]1OCc2cn(nn2)CCCC(=O)N([C@H](C)CO)C[C@H]1C ?
FAS TE block: -4; MPTP block: -1

How did Cc1ccc(/C=N\NC(=O)Cc2noc3ccccc23)cc1 do in these assays?
beta cell repl: -3; FAS TE block: -3; p-CIP stab down: -11; MPTP block: 1; NR3A LBD binder: 0

How did O=C(c1ccc(S(=O)(=O)NCc2ccco2)cc1)N1CCN(c2ccc(F)cc2)CC1 do in these assays?
beta cell repl: 2; FAS TE block: 4; MPTP block: 0; NR3A LBD binder: -2

How did O=C1[C@H]2[C@@H](c3ccc(F)cc3)N3C(=O)N(c4cccc(Br)c4)C(=O)[C@@]3(Cc3ccccc3)[C@H]2C(=O)N1C1CCCCC1 do in these assays?
beta cell repl: -5; FAS TE block: 80*; MPTP block: 2; NR3A LBD binder: -6; FAS-TE inh conf: 35

Results for Cc1ccc(S(=O)(=O)N(C)C[C@@H]2OCc3cn(nn3)CCCC(=O)N([C@H](C)CO)C[C@H]2C)cc1 ?
FAS TE block: -10; MPTP block: 0

What do the screens show for `CCN1CCN(C(=O)c2cc3cc([N+](=O)[O-])ccc3oc2=O)CC1`?
beta cell repl: 3; FAS TE block: 2; p-CIP stab down: 0; MPTP block: 0; NR3A LBD binder: -1

Results for O=C1CCN(S(=O)(=O)c2ccccc2)CCN1CCOCc1ccc(C(F)(F)F)cc1 ?
beta cell repl: -3; FAS TE block: 2; p-CIP stab down: -17; MPTP block: 22; NR3A LBD binder: 1

How did Cc1ccc(Nc2nnc(-c3ccc(N4CCOCC4)c([N+](=O)[O-])c3)c3ccccc23)cc1 do in these assays?
beta cell repl: -6; FAS TE block: 64*; p-CIP stab down: -24; MPTP block: 8; NR3A LBD binder: -4; FAS-TE inh conf: 13

Results for CC(=O)N1N=C(c2ccc(Cl)cc2)CC1c1ccc([N+](=O)[O-])cc1 (stereo not given) ?
beta cell repl: -5; FAS TE block: 47; p-CIP stab down: 3; MPTP block: 0; NR3A LBD binder: 2
